# VACV mCherry inh: inhibitors of vaccinia virus infection (mCherry reporter signal) | Vaccinia virus mCherry reporter infection, fluorescence | Potency, µM (highest dose often 36.5 µM), without a hit: top-dose activity change, negative = inhibition, most hits filed as inhibitors | 310,000 compounds, 0.63% hits | AID 720579; calls by dose curve; tested in A549 cells; further: nearly all actives have a fitted effect of over 35% in size
# VACV Venus inh: inhibitors of vaccinia virus (Venus reporter); Vaccinia virus Venus reporter expression, fluorescence; Potency, µM (highest dose often 36.5 µM), for inactives: at the top dose activity change, negative = inhibition, most hits filed as inhibitors; 330,000 compounds, 0.46% hits; calls by dose curve; tested in A549 cells; further: nearly all actives have a fitted effect of over 30% in size
# FMDV inh: foot and mouth disease virus antiviral activity; FMDV antiviral cell-based qHTS; Potency, µM (doses to about 57.9 µM), without a hit: at the highest dose activity change, negative = inhibition, hits mostly inhibitors; 410,000 compounds, 1.2% hits; calls by dose curve; tested in HEK293T cells; further: read-out not given here; nearly all actives have a fitted effect of over 45% in size
# FBPA Giardia inh: inhibitors of Giardia lamblia fructose-1,6-bisphosphate aldolase | A8B2U2 | Potency, µM (top dose mostly 59.6 µM), without a hit: at the top dose activity, negative = inhibition, usual class: inhibitors | AID 2451 | 290,000 compounds, 0.71% hits | purified Giardia FBPA; active means well fitted inhibition curve with a large enough effect; inconclusive means small, poorly fitted or top-dose-only effect, or effect the other way; further: nearly all actives have a fitted effect of over 55% in size
# Target sequence (A8B2U2 whole entry, looked up): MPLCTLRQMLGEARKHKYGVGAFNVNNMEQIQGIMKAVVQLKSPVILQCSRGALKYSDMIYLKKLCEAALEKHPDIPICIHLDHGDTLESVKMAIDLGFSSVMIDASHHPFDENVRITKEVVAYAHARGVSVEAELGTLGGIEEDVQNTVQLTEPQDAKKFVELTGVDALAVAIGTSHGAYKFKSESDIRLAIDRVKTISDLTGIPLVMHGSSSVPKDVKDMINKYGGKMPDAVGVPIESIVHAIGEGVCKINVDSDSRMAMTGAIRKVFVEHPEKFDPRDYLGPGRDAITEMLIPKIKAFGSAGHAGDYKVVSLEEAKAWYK
#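 40 nM FBPA preincubated 10 min at RT with compound (up to 57.5 uM final), then substrate plus GAPDH/TPI/NAD/arsenate coupling and diaphorase/resazurin added. Fluorescence read after 20 min at RT, 525/598 nm.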
# * marks the source's active call; other numbers are inactive results; i = inactive; u = inconclusive; x = no result shown; [ ] = dose if it differs, or a comment. Rows were chosen to be rich in hits. Some 2.2% of all compounds tested hit in one or more screens of this group. On the % scale 0 is the no-effect control and ±100 the full control effect; potency means the concentration at half of the fitted maximal effect.
SMILES,VACV mCherry inh,VACV Venus inh,FMDV inh,FBPA Giardia inh
CC(=O)N(C(C)=O)c1ncc2c([nH]c3ccccc32)c1C#N,11.2µM*,u,-1.7%,-3.6%
CN(CCc1ccccc1)C(=O)c1ccc(NC(=O)Cc2ccc(NC(=O)C3CCN(C(=O)C4CCC4)CC3)cc2)cc1,i,-7.8%,-26.0%,x
COc1cc(N/N=C/c2ccc(N(C)C)cc2)ncn1,-6.9%,-10.4%,-19.0%,-0.7%
Cc1nc2ccc(Br)cn2c(=O)c1Cl,x,x,3.98µM*,5.3%
CC1=CC(C)(C)N2C(=O)C3(SCC(=O)N3c3ccc(F)cc3)c3cc(C)cc1c32 (stereo not drawn),x,x,17.8µM*,-1.0%
CC(C)=CCOc1cc2oc(=O)ccc2cc1O,-15.9%,-4.8%,15.8%,-11.4%
COc1ccccc1NC(=O)C1CCC(CNS(=O)(=O)c2ccc3c(c2)CC(C)N3C(C)=O)CC1 (stereo not drawn),-27.6%,-26.3%,31.6µM*,x
CNc1ccc(Br)cc(C(=O)/C=C/c2cc(OC)ccc2OC)c1=O,x,x,20µM*,u
CC1(C)CC(=O)C=C(NC2=CC3OC(c4ccccc4)OCC3OC2=O)C1 (stereo not drawn),u,u,8.91µM*,1.3%
CCOC(=O)[C@]12Cc3cc(OC)c(OC)cc3[C@H]1N(Cc1ccccc1)C(=O)c1ccccc12,-7.3%,-23.4%,-3.3%,x
CCN(CCO)C(=O)c1cnn(-c2ncc3c(n2)-c2ccccc2CCC3)c1C1CC1,-18.4%,-18.9%,37.9%,x
Cc1cnc(-n2ncc(C(=O)NCC(C)(C)N3CCOCC3)c2C)nc1-c1cccs1,-8.1%,9.7%,-2.1%,x
Cc1cnc(-n2ncc(C(=O)NCc3ccncc3)c2C2CC2)nc1-c1cccs1,u,-27.5%,-28.9%,x
O=C(CNC1=NCCS1)c1c[nH]c2ccccc12,-9.4%,-15.2%,x,x
OCc1nc2ccccc2n1CC(O)Cn1ccc2ccccc21 (stereo not drawn),x,u,28.2µM*,-0.5%
CSc1ccccc1NC(=O)COc1ccc(Cl)cc1Cl,-6.5%,-17.4%,-1.6%,3.4%
NS(=O)(=O)c1ccc(CCNc2ncnc3sccc23)cc1,x,x,u,-1.0%
CCN(CC)c1ccc(C2Nc3cccc4cccc(c34)N2)cc1,i,-12.7%,12.5%,-24.6%
N#CC1=C(SCC(=O)NC23CC4CC(CC(C4)C2)C3)NC(=O)C(C#N)C12CCCCC2 (stereo not drawn),10µM*,12.6µM*,u,-17.4%
CCC1C/C(=C\c2cccnc2)C(=O)/C(=C/c2cccnc2)C1 (stereo not drawn),u,u,3.55µM*,1.6%
COc1ccc(-c2cc3ccccc3oc2=O)cc1NC(=O)c1ccc([N+](=O)[O-])o1,11.2µM*,u,-5.9%,-0.9%
CN(C)c1ccc(C=Nc2cncc3ccccc23)cc1,-12.8%,-5.1%,x,x
COc1ccc2ccc3c(c2c1)N=C[C@]1(O3)N(C)c2ccccc2C1(C)C,-10.4%,-7.2%,u,8.89µM*
CCCCCCCCCCCCOCCOCCOCCOCCO,x,x,x,-0.5%
CCOc1ccc(OCc2ccc(C(=O)O)o2)cc1,-15.7%,-10.2%,8.91µM*,2.6%
CC(C)N(CCO)Cc1nc(N2CCOCC2)c2cc(Cl)ccc2n1,-7.7%,0.0%,-2.6%,x
